# Cruzain inh noDet: blocks cruzain activity in detergent-free assay. P25779. AID 1476. 200,000 tested, 2.3% active. purified cruzain, Z-FR-AMC fluorescence, no detergent. Potency, µM, for the others: max response, negative = inhibition, hits mostly inhibitors;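 also: plate controls were enzyme without inhibitor for no effect and buffer without enzyme for full effect; nearly all actives have a fitted effect of over 40% in size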
# Target sequence (P25779 123-467 limits assumed): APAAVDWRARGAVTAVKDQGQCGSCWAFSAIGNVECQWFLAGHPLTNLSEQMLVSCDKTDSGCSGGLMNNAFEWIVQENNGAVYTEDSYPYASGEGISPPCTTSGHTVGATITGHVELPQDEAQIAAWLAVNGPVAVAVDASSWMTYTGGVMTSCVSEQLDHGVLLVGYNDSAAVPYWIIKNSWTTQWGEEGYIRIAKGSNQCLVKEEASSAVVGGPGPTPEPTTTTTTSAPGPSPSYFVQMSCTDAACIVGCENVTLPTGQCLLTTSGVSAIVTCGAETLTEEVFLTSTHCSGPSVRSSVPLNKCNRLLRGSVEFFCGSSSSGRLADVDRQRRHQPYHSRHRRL
#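 Purified cruzain at 1.5 nM, pre-incubated 15 min with compound at room temperature in 100 mM sodium acetate pH 5.5, 5 mM DTT, 0.00005% Triton X-100. Reaction started with 2 uM Z-FR-AMC; AMC fluorescence increase over 60 s gives rate.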
# Cruzain inh Det: blocks cruzain activity in presence of Triton detergent. P25779. purified cruzain, Z-FR-AMC fluorescence, 0.01% Triton. Potency, µM, for the others: max response, negative = inhibition, usual class: inhibitors. 200,000 tested, 0.43% active. AID 1478;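 also: plate controls were neutral wells for no effect and buffer without enzyme for full effect; nearly all actives have a fitted effect of over 40% in size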
#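 Sodium acetate buffer (100 mM, pH 5.5) containing 5 mM DTT and 0.01% Triton X-100 hosted 1.5 nM cruzain and test compound for 15 min at room temperature. Cleavage of 2 uM Z-FR-AMC was then tracked by fluorescence.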
# An asterisk follows results filed as active; ? = inconclusive. In the library only some 2.6% were active in any assay of this set; here they are far more common. Calls follow the shape of the dose curve; as a rule, active = well fitted curve in the direction sought with a large enough effect; inconclusive = small, poorly fitted or top-dose-only effect, or another doubt; inactive = no such curve, though single readings can be large; an effect the other way counts as inactive or inconclusive. Potency is read from the fitted curve at half-maximal effect.
SMILES,Cruzain inh noDet,Cruzain inh Det
COc1cc2c(cc1NC(=O)C(C)OC(=O)/C=C/c1ccc(OC(F)F)cc1)oc1ccccc12 (stereo unspecified),32µM*,0%
C/C(=N\NC(=O)C(=O)Nc1cccc(C(F)(F)F)c1)c1ccc(Cl)s1,16µM*,0%
CC(=O)N1c2ccc(S(=O)(=O)NCC3CCC(C(=O)NC(C)(C)C)CC3)cc2CC1C (stereo unspecified),-20%,1%
Cc1cn2c(=O)c(S(=O)(=O)N3CCN(c4cc(Cl)ccc4C)CC3)c(C)nc2s1,-2%,-1%
CCOc1ccc(CCNC(=O)CN2CCN(Cc3ccc(Cl)cc3)C2=O)cc1OCC,?,-5%
CCOC(=O)CC(NC(=O)Cn1nnc(-c2ccc(C(F)(F)F)cc2)n1)c1ccc(C)cc1 (stereo unspecified),-24%,-3%
Cc1nc2cnc(Nc3ccccc3)nc2n(Cc2cccs2)c1=O,1%,1%
O=C(Nc1nonc1-c1ccc(Cl)cc1)c1ccccc1F,-16%,-7%
Cc1ccc(S(=O)(=O)Oc2ccc(/C=C(/NC(=O)c3ccccc3)C(=O)Nc3ccccc3)cc2)cc1,13µM*,2%
CC(=O)Nc1ccc(-c2cc(-c3ccc(NC(C)=O)cc3)nc(-c3ccc(NC(C)=O)cc3)n2)cc1,32µM*,?
CCCSc1nc2c(c(=O)[nH]c(=O)n2C)n1Cc1ccc(C)cc1,-23%,0%
COc1ccc2oc(-c3ccc(C)c(NC(=O)c4ccc5c(c4)OCCO5)c3)nc2c1,3%,1%
Cc1onc(-c2c(F)cccc2Cl)c1C(=O)Nc1sc2c(c1C#N)CCC(C(C)(C)C)C2 (stereo unspecified),10µM*,-4%
COc1cc(C2c3c(oc4ccc(F)cc4c3=O)C(=O)N2Cc2ccc3c(c2)OCO3)ccc1O (stereo unspecified),13%,-3%
O=C(Nc1ccc2c(c1)OCO2)C1Cc2ccccc2CN1S(=O)(=O)c1cccs1 (stereo unspecified),25µM*,-3%
CNC(=O)c1[nH]cnc1C(=O)Nc1ccccc1C,-6%,2%
O=S(=O)(c1ccc(Cl)c(Cl)c1)N1CCc2nc3ccccc3n2CC1,10µM*,-6%
O=C(Nc1ccc(-c2nc3ccccc3s2)c(OC(=O)c2ccccc2)c1)c1ccccc1,25µM*,-6%
O=C(Nc1cccc(C(F)(F)F)c1)c1cc2ccc3cccnc3c2[nH]1,-14%,0%
Cc1cc(Oc2ccc(-c3nnc(-c4ccccc4)o3)cc2[N+](=O)[O-])ccc1Cl,13µM*,0%
COc1cc(NC(=O)CN2C(=O)NC(C)(c3ccccc3)C2=O)c(C)cc1[N+](=O)[O-] (stereo unspecified),-11%,-5%
NC1=C(c2ccc(F)cc2)C(=O)CS1,16µM*,?
Cc1ccc(S(=O)(=O)NCC(Nc2cccc(Cl)c2)c2ccccc2)cc1 (stereo unspecified),-27%,-6%
Cc1cc(C(=O)COC(=O)c2cc(Cl)ccc2N)c(C)n1Cc1ccco1,25µM*,-10%
O=C(CSc1ncc2c(n1)-c1cc(Cl)ccc1N(Cc1ccccc1)S2(=O)=O)NCCc1ccccc1,6%,3%
SMILES,Cruzain inh noDet,Cruzain inh Det
CCN(CC)C(=O)CSc1nnc(CCN)o1,-10%,4%
CCc1nn2c(=O)cc(COC(=O)CNC(=O)COc3ccc(C)cc3)nc2s1,-6%,-3%
COc1ccc(NC(=O)c2ccco2)cc1NC(=O)C(C)(C)Oc1ccc(Cl)cc1,?,-8%
COc1ccc(SCc2cc(=O)c3cc(Cl)ccc3[nH]2)cc1,-6%,0%
Cc1cccc(-c2noc(-c3ccccc3OCC(=O)Nc3ccccc3[N+](=O)[O-])n2)c1,-4%,-4%
O=C(CNC(=O)c1ccccc1)OCc1nc2ccccc2s1,13µM*,25µM*
Cc1ccc2nc(-c3ccc(NC(=O)COC(=O)c4cncc(Br)c4)cc3)sc2c1,6.3µM*,-2%
Cc1ccc(CN2C(=O)C3(c4ccccc42)N(c2cccc(C(F)(F)F)c2)C(=O)CS3(=O)=O)cc1 (stereo unspecified),13µM*,-9%
CCc1ccc(NC(=O)CC2C(=O)N(c3cccc(C)c3)C(=O)N2Cc2cccc(OC)c2)cc1 (stereo unspecified),10%,-8%
CCOC(=O)c1sc2ccccc2c1S(=O)(=O)Nc1c(C)cccc1C,-11%,-8%
CSc1nnc2c3cc(C)ccc3n(Cc3ccccc3)c2n1,25µM*,?
CN(C)C(=O)c1ccc(-c2nccc(NCc3cccnc3)n2)cc1,-1%,0%
CCCCn1c(=O)c2oc3ccccc3c2n(Cc2cccc(F)c2)c1=O,7%,-2%
COc1ccc(OC)c(C2CC(=O)Nc3c2c(=O)n(C)c2ncnn32)c1 (stereo unspecified),-4%,-2%
Cc1cccc(NC(=O)CCn2nc(-c3ccccc3)c3ccccc3c2=O)c1,?,-6%
COC(=O)c1c(NC(=O)c2ccc(N(C)S(=O)(=O)c3ccc(C)cc3)cc2)sc2c1CCCC2,4µM*,-4%
CCOC(=O)c1cc2c(=O)n3ccccc3nc2n(CC2CCCO2)c1=NC(=O)c1cc(C)cc(C)c1 (stereo unspecified),-5%,-2%
CCOC(=O)c1csc(NC(=O)c2ccc(S(=O)(=O)N(C)C)cc2)n1,4%,4%
Cc1ccccc1CN1C(=O)c2ccccc2Sc2ccc(C(=O)NCc3cccs3)cc21,?,0%
COc1ccc(N2CCN(C(=O)CCc3c(C)nc4c(-c5ccccc5)c(C)nn4c3C)CC2)cc1,?,-1%
CC(C)(C)c1ccc(OCC(=O)N(Cc2ccco2)Cc2ccccc2F)cc1,?,-12%
CCCOc1ccc(Oc2nc(NCC(C)C)nc(N(C)C)n2)nn1,1%,1%
Cc1ccc(NC(=O)CSc2nnc(-c3ccco3)c(-c3ccco3)n2)cc1,10µM*,25µM*
O=c1c2ccccc2n(Cc2cccc(Cl)c2)c(=O)n1CCc1ccccc1,-9%,-3%
O=C(Nc1c(C(=O)Nc2cccc(F)c2)oc2ccccc12)c1cc2ccccc2o1,16µM*,-3%
SMILES,Cruzain inh noDet,Cruzain inh Det
COc1cc2c(cc1NC(=O)COC(=O)[C@@H](NC(=O)c1ccccc1)C(C)C)oc1ccccc12,32µM*,-9%
Fc1ccc(-c2ccc(CNCCSc3nnnn3-c3ccccc3)o2)cc1,-10%,1%
Cc1ccc(Cl)cc1N1CCN(C(c2cccnc2)c2nnnn2C2CCCCC2)CC1 (stereo unspecified),11%,-6%
CO[C@@H]1/C=C\O[C@]2(C)Oc3c(C)c(O)c4c(O)c(c(CN5CCN(C)CC5)c(O)c4c3C2=O)NC(=O)/C(C)=C\C=C[C@@H](C)[C@@H](O)[C@H](C)[C@@H](O)C(C)[C@H](OC(C)=O)[C@@H]1C (stereo partly specified),?,-14%
O=C(NC1CC(=O)N(c2ccc(Cl)cc2)C1)C1CCCCC1 (stereo unspecified),-5%,0%
O=C(Cc1nnc(NC(=O)Nc2ccc(Cl)cc2)s1)NCc1ccccc1,10µM*,1%
CC(=O)Nc1cc(C(=O)OCC(=O)c2ccccc2)ccc1C,3%,1%
Cc1noc(Cn2c(=O)c3cc4c(cc3n(CC(=O)Nc3ccc(C(C)C)cc3)c2=O)OCO4)n1,5%,-9%
CC(C)=CCSc1nnc([C@@H](N)Cc2c[nH]c3ccccc23)o1,1%,-9%
COc1ccc(N(Cc2cc3cccc(C)c3[nH]c2=O)C(=O)c2cccc(Cl)c2)cc1,?,-7%
N#Cc1c(NCCN)nc(NCc2ccccc2)c2c1CCN(Cc1ccccc1)C2,7.9µM*,-1%
c1ccc(Cc2nnc3sc(Nc4ccccc4)nn23)cc1,25µM*,1%
CC(C)c1ccc(S(=O)(=O)c2cn(Cc3ccc(F)cc3)c3cc4c(cc3c2=O)OCO4)cc1,?,-2%
C=CCn1c(O)c(N=NC(=O)OC(C)(C)C)c2ccccc21,3%,-3%
COC(=O)c1c(NC(=S)Nc2ccc(CC(=O)O)cc2)sc(C)c1C,8%,-11%
O=C(Cn1c(=O)n(Cc2ccco2)c(=O)c2c3c(sc21)CCCCC3)c1ccccc1,25µM*,-8%
O=C(Nc1ccc2c(c1)OCO2)C1CCN(S(=O)(=O)c2cccs2)CC1,?,-1%
